The record followed here is ChEMBL document CHEMBL1961873, “Compounds: GSK PKIS; Assays: Nanosyn kinase panel” (2012).

SMILES strings stand for the structures.

Usually inhibition stands for the relative decrease from the control value, in per cent.

In assay [1] the target is Protein kinase C gamma type (Homo sapiens) (UniProt P05129). As to conditions: at 1 µM.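 Also: each value is an averaged percent inhibition of the enzyme.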
Assay [2] concerns the target T1, Protein kinase C iota type (Homo sapiens) (UniProt P41743).
T1 sequence (whole entry): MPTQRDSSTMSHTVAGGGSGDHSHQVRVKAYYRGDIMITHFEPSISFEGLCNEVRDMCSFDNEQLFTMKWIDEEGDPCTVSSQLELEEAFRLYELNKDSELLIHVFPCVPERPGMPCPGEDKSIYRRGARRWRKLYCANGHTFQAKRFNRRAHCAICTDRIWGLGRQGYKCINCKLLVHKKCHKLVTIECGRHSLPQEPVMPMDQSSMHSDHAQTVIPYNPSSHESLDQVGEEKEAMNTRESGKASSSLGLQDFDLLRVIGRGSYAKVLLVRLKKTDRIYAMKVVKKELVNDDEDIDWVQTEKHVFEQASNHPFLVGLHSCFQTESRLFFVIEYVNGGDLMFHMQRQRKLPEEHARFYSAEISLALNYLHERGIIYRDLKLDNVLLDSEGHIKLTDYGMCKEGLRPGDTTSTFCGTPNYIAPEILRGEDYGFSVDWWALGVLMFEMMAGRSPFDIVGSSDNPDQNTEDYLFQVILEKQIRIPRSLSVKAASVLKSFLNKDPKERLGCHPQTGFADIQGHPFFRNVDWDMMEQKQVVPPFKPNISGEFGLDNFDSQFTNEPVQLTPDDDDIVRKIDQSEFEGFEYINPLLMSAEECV
As to conditions: at 0.1 µM.

Assay [3] has as its target T1, Protein kinase C iota type (Homo sapiens). Conditions: at 1 µM.
Assay [4] has as its target Protein kinase C theta type (Homo sapiens) (UniProt Q04759). Conditions: at 0.1 µM.
Assay [5] shares this target. As to conditions: at 1 µM.
Assay [6] deals with Protein kinase C beta type (Homo sapiens) (UniProt P05771). Conditions: at 0.1 µM.
Assay [7] has the same target. As to conditions: at 1 µM.
For assay [8], the target named is T2, Serine/threonine-protein kinase D1 (Homo sapiens) (UniProt Q15139).
T2 sequence (whole entry): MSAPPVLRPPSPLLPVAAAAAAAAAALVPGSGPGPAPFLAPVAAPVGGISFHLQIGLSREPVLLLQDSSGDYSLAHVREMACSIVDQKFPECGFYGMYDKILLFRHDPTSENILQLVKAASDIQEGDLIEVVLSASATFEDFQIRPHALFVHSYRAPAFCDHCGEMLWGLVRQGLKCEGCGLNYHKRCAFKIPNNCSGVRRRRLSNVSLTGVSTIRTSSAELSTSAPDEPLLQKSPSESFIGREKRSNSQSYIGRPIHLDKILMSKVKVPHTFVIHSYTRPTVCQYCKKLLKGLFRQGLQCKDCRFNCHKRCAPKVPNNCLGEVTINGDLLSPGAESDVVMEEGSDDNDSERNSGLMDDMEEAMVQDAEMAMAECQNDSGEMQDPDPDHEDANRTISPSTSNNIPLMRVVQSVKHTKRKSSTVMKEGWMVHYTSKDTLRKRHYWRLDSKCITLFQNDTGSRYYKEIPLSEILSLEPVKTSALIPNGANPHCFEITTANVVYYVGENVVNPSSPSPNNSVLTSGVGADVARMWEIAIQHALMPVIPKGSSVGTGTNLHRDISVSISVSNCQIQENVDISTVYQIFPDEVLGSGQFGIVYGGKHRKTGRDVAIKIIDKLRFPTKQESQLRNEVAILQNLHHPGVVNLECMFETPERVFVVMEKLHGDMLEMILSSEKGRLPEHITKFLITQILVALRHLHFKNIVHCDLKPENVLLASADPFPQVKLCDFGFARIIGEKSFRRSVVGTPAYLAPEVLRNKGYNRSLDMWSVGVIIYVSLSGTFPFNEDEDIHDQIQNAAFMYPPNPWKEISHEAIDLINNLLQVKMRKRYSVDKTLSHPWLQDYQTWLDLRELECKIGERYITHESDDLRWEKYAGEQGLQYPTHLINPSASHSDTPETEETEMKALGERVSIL
Conditions: at 0.1 µM.

Assay [9] addresses T2, Serine/threonine-protein kinase D1 (Homo sapiens). Conditions: at 1 µM.
For assay [10], the target named is T3, Serine/threonine-protein kinase D2 (Homo sapiens) (UniProt Q9BZL6).
T3 sequence (whole entry): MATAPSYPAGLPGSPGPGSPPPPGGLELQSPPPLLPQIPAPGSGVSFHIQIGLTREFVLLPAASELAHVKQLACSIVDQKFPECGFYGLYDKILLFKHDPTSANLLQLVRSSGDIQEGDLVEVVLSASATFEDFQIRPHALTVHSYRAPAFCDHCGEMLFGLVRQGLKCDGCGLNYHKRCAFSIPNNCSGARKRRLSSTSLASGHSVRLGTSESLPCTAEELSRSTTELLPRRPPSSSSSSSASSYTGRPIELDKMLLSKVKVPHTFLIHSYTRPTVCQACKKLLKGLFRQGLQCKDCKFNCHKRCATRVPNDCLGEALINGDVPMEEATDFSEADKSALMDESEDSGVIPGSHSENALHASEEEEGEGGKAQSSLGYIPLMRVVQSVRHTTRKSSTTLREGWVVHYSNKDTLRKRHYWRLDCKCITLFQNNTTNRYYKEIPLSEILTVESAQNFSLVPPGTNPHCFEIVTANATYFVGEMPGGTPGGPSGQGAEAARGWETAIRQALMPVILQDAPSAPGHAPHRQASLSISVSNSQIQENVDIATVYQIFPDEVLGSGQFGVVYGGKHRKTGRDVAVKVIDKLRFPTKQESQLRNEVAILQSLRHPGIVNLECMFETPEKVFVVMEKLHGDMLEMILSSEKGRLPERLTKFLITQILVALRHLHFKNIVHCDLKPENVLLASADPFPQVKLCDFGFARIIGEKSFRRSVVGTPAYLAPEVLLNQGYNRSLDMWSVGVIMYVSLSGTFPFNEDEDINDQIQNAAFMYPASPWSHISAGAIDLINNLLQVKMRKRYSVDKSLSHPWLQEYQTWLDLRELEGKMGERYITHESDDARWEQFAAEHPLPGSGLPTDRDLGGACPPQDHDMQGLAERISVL
As to conditions: at 0.1 µM.

In assay [11] the target is T3, Serine/threonine-protein kinase D2 (Homo sapiens). Conditions: at 1 µM.
In assay [12] the target is T4, Serine/threonine-protein kinase D3 (Homo sapiens) (UniProt O94806).
T4 sequence (whole entry): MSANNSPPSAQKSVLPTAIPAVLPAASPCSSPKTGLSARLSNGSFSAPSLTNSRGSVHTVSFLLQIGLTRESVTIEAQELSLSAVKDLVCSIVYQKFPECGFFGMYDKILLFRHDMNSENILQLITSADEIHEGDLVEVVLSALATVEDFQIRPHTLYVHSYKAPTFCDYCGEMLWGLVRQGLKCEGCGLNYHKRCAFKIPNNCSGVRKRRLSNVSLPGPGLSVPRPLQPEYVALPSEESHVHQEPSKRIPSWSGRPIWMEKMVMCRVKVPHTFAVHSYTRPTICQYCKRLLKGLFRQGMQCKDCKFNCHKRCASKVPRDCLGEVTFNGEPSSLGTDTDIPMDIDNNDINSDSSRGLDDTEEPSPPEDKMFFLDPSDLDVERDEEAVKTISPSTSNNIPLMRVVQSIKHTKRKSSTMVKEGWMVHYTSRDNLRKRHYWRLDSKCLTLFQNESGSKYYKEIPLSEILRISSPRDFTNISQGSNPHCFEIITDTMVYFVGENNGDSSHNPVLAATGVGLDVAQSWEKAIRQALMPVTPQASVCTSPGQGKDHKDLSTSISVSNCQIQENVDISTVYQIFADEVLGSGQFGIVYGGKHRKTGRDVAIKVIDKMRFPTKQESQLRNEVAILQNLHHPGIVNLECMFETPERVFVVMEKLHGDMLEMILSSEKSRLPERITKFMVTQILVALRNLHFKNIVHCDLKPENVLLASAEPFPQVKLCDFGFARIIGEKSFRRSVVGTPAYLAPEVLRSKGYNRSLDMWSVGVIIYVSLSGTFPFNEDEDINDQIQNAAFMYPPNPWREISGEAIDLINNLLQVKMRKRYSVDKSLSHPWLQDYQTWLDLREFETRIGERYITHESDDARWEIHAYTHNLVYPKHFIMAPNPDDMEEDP
As to conditions: at 0.1 µM.

The target of assay [13] is T4, Serine/threonine-protein kinase D3 (Homo sapiens). As to conditions: at 1 µM.
Assay [14] has as its target T5, cGMP-dependent protein kinase 1 (Homo sapiens) (UniProt Q13976).
T5 sequence (whole entry): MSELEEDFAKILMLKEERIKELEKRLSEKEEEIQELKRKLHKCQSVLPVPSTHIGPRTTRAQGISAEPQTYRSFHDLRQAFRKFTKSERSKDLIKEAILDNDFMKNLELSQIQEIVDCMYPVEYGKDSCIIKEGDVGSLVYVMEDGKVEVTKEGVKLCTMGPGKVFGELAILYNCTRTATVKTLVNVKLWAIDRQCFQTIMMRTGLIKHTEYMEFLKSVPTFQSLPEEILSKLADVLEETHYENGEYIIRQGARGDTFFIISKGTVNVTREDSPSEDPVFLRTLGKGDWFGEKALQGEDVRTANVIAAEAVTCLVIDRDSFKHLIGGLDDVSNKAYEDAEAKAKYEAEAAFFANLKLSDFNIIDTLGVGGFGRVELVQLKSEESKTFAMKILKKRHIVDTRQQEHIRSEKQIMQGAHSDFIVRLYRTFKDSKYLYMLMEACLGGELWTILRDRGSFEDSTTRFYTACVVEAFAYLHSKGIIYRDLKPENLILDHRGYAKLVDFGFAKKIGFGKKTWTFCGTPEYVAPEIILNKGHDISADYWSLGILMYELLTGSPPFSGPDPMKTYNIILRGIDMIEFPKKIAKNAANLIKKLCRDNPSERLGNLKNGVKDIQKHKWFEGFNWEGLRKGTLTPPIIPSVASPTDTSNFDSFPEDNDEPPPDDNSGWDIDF
As to conditions: at 0.1 µM.

The target of assay [15] is T5, cGMP-dependent protein kinase 1 (Homo sapiens). Conditions: at 1 µM.
Assay [16] has as its target T6, cGMP-dependent protein kinase 2 (Homo sapiens) (UniProt Q13237).
T6 sequence (whole entry): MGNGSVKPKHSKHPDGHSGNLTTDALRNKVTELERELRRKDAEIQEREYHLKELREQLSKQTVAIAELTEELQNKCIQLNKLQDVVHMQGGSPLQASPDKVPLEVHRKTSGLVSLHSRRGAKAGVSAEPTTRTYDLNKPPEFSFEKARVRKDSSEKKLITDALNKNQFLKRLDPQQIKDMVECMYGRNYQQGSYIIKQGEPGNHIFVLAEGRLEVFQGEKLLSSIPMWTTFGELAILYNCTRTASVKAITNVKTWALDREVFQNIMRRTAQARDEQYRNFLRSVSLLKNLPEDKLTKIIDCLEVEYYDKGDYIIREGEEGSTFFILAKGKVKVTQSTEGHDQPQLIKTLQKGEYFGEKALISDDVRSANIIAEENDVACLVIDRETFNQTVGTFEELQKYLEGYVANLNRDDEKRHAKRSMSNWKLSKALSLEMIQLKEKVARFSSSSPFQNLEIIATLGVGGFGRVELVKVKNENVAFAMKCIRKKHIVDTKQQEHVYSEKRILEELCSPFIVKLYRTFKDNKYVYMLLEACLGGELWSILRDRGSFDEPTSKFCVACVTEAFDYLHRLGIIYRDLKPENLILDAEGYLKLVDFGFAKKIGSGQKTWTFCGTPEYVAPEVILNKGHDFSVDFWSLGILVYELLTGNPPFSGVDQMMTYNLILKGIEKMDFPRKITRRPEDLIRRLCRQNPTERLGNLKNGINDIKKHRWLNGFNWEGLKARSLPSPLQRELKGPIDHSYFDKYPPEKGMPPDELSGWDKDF
Conditions: at 0.1 µM.

For assay [17], the target named is T6, cGMP-dependent protein kinase 2 (Homo sapiens). As to conditions: at 1 µM.
The target in assay [18] is T7, cAMP-dependent protein kinase catalytic subunit PRKX (Homo sapiens) (UniProt P51817).
T7 sequence (whole entry): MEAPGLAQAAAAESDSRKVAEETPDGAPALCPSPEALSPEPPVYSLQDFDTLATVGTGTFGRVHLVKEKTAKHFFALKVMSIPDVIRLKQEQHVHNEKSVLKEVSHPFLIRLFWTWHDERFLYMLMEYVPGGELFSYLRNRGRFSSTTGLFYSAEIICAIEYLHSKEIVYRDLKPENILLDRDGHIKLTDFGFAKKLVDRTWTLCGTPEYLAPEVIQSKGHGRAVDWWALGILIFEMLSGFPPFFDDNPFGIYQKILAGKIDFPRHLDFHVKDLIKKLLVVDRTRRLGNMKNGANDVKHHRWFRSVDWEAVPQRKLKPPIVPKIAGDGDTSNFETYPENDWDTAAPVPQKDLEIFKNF
As to conditions: at 0.1 µM.

The target in assay [19] is T7, cAMP-dependent protein kinase catalytic subunit PRKX (Homo sapiens). As to conditions: at 1 µM.
Assay [20] concerns the target Rho-associated protein kinase 1 (Homo sapiens) (UniProt Q13464). As to conditions: at 0.1 µM.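 Also: values are mean percent inhibition of ROCK1.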

Protein kinase C theta type (Homo sapiens), sequence (Q04759 whole entry, looked up): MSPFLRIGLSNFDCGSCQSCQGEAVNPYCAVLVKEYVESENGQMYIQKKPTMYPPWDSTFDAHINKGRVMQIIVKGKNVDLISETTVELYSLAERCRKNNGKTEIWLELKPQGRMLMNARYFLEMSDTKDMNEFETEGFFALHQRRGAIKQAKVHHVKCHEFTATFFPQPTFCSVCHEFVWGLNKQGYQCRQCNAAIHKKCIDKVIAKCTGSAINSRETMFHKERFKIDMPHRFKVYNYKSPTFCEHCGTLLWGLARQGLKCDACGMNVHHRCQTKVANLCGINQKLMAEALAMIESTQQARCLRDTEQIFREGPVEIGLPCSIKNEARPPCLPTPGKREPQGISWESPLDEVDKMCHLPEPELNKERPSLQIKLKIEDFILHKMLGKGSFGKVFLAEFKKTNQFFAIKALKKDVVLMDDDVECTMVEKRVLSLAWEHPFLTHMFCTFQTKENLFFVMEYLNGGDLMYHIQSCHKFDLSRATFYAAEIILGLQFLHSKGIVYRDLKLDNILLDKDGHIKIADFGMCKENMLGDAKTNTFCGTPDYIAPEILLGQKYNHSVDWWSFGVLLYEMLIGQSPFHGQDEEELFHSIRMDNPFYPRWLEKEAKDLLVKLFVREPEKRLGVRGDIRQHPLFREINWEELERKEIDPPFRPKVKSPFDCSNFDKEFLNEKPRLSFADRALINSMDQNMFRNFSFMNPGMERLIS
Protein kinase C beta type (Homo sapiens), sequence (P05771 2-671 limits assumed): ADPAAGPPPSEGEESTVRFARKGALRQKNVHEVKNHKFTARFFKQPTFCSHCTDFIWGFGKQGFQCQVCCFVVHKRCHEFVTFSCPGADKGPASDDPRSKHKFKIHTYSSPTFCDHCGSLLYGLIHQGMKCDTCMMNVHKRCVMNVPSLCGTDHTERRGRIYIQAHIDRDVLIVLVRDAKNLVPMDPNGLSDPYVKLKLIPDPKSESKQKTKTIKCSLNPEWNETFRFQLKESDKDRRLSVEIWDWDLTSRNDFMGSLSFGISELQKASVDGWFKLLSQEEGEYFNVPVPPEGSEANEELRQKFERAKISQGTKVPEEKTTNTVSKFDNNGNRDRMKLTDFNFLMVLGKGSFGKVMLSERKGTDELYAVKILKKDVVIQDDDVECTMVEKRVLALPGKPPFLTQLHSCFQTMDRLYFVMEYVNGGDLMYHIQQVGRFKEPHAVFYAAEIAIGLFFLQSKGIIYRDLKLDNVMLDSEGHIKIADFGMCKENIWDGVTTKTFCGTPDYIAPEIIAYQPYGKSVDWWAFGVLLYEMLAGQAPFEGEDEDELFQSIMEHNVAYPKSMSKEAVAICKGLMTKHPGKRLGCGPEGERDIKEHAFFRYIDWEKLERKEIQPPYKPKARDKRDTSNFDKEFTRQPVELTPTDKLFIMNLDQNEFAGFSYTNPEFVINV
Rho-associated protein kinase 1 (Homo sapiens), sequence (Q13464 2-1354 limits assumed): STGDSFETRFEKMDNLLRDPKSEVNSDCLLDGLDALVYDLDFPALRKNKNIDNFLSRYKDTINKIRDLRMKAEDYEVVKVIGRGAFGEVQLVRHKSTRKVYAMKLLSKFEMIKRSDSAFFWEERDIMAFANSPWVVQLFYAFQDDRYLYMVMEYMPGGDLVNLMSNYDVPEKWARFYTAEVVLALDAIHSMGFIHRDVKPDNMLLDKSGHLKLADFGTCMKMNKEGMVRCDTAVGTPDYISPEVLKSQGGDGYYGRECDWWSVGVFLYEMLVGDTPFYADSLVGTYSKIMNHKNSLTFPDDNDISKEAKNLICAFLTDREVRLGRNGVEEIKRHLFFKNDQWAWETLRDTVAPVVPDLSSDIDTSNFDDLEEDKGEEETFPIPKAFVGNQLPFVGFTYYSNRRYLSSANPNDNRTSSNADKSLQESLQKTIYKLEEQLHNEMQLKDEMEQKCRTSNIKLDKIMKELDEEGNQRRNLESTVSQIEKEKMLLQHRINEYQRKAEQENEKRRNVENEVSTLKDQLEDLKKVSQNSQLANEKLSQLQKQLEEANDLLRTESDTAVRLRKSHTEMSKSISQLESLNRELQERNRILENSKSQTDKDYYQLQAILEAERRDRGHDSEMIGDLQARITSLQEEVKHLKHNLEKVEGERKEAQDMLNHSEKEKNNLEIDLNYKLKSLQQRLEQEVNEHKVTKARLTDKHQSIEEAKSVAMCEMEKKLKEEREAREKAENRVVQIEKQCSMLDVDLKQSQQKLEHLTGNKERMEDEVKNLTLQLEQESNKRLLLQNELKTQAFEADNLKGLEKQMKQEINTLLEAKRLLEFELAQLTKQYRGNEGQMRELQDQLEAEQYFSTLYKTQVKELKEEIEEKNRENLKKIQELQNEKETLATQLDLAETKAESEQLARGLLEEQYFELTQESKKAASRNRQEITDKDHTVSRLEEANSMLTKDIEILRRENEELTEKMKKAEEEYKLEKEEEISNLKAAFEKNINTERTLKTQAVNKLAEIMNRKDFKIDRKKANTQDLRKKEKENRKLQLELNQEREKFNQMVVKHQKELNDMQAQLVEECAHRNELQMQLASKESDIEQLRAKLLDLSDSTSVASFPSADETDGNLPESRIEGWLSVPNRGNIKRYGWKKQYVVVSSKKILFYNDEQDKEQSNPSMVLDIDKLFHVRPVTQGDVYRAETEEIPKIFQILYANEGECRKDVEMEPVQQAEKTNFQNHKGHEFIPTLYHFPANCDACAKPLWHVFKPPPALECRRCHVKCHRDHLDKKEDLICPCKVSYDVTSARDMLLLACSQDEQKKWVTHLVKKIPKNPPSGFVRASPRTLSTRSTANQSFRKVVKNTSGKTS

Turning to `FC(F)(F)c1cccc(-c2nn3ncccc3c2-c2ccnc(Nc3ccc4c(c3)OCCO4)n2)c1`, the inhibition is 2.4% in assay [1]; -1.47% in [2]; 2.18% in assay [3]; 0.59% in assay [4]; -0.24% in [5]; 0.37% in [6]. The inhibition in assay [7] amounted to 0.77%; in assay [8], 3.4%; in assay [9] it was 33.6%; in assay [10] it was 5.98%; in assay [11], 49%; in assay [12], 6.61%. Further, the inhibition in [13] is 47.2%; in assay [14] it was 0.41%; in assay [15], 2.81%; in assay [16], 0.46%; in [17], 3.03%; in assay [18], 0.27%. In addition, the figures for the inhibition in assay [19] and in assay [20] were -1.55% and 0%, respectively.
For the compound `Fc1cccc(COc2ccc(Nc3ncnc4sc(-c5ccco5)cc34)cc2Cl)c1`, the inhibition in [1] worked out at 1.6%; in assay [2] it was 2.45%; in assay [3], 2.35%; in [4] it was 2%; in assay [5], 2.39%; in assay [6], 1%. Further, the inhibition is 1.15% in assay [7]; 5.24% in assay [8]; 6.44% in assay [9]; 4.13% in [10]; 2.52% in assay [11]; 5.28% in assay [12]. In addition, the inhibition in assay [13] was 4.41%; in assay [14], 2.93%; in assay [15] it was 1.81%; in [16], 1.59%; in assay [17] it was -0.65%; in assay [18], 2.01%. Besides, the inhibition in [19] was found to be 2.86%; in assay [20] it was 2.54%.
